# Source: PubChem BioAssay
# The list is not random: actives were taken first. Their share in the collection is about 4.1%.
# hgDAF12 agonist = agonists of H. glycines DAF-12 nuclear receptor | HEK293 GAL4-hgDAF12 UAS-luciferase reporter, agonist luminescence; normalized to butyrate control | AID 687014 | 370,000 compounds, 1.8% hits | activation, % at 6.8 µM;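 active = activation above a cutoff set at the mean of all screened compounds plus 3 SD, cut at about 10% in these data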;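 note: 0% = DMSO wells and 100% = sodium butyrate wells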
# DAX1 inh-1 = inhibits human nuclear receptor DAX1. HEK293 Gal4-DAX1 luciferase reporter, luminescence. 340,000 compounds, 0.99% hits. inhibition, % at 6.75 µM. P51843;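 active = inhibition above the mean over all tested compounds plus 3 SD, cut at about 4.2% in these data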;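 note: 0% = DAX1-transfected cells with DMSO and 100% = empty-vector control cells with DMSO; inhibition shows as a rise in luminescence from relieved DAX1 repression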
# Target sequence (P51843 207-470 limits assumed): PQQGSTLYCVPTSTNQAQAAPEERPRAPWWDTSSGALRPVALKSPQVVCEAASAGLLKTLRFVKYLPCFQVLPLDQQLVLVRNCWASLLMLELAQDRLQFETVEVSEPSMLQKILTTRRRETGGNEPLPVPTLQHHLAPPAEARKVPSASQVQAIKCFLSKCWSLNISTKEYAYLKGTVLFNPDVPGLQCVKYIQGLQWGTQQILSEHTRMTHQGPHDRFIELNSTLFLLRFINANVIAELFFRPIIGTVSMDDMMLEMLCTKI
# hcDAF12 agonist = activates DAF-12 receptor from parasite H. contortus; activation, % at 6.8 µM; 370,000 compounds, 1.4% hits; AID 652067; HEK293 hcDAF-12 lit1-tk-luc reporter, luminescence; 0% DMSO, 100% Δ7-dafachronic acid;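 active = activation above the mean of all tested compounds plus 3 SD, cut at about 5.5% in these data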;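 note: 100% = response to 3 µM Δ7-dafachronic acid high control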
# DAX1 inh-2 = DAX1 (NR0B1) inhibition, primary screen; HEK293T StAR-luciferase reporter, SF-1/DAX-1 repression relief; inhibition, % at 6.8 µM; 370,000 compounds, 1.1% hits;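 active = inhibition above the mean over all tested compounds plus 3 SD, cut at about 3.6% in these data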;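 note: 0% = DAX-1 cells with DMSO and 100% = cells lacking DAX-1 with DMSO; higher inhibition means more luminescence from relief of DAX-1 repression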
# ssDAF-12 act = activators of S. stercoralis DAF-12 nuclear receptor | 370,000 compounds, 1% hits | activation, % at 6.8 µM | AID 652126 | HEK293 ssDAF-12/GRIP1 lit1-tk-luc reporter, luminescence; % of 3 µM dafachronic acid response;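 active = activation above the mean over all tested compounds plus 3 SD, cut at about 0.9% in these data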;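 note: 0% = DMSO-only wells and 100% = 3 µM delta7-dafachronic acid wells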
# Numbers without * were called inactive; x = no result given.
SMILES,hgDAF12 agonist,DAX1 inh-1,hcDAF12 agonist,DAX1 inh-2,ssDAF-12 act
Clc1ccc(Cn2ccc3ccccc32)cn1,-0.7,6.0*,1.5,-0.1,-0.6
CN1CCc2c(sc3c2c(=O)n(-c2ccccc2)c2n[nH]c(=S)n32)C1,-1.0,4.7*,-1.5,0.3,-1.9
Clc1ccc(OCc2nnc(-c3ccccc3Br)o2)cc1,0.4,-0.3,-0.4,-0.1,2.1*
CC(=O)c1ccc(OCCn2c(SCC(=O)O)nc3ccccc32)cc1,8.9,2.1,6.4*,0.3,0.5
COc1ccc(NC(=O)c2cccc3c(Br)cccc23)cc1,2.0,-1.6,0.7,-0.1,-0.2
COc1ccccc1CN1CN(S(=O)(=O)c2ccccc2)c2nc3ccccc3nc21,3.8,-0.9,6.1*,0.7,-0.8
CCOc1cc(-c2nnc(-c3ccco3)o2)cc(OCC)c1OCC,-0.3,-0.2,-1.1,-1.6,-1.9
COc1ccc(C2c3c(nc[nH]c3=O)Oc3nc[nH]c(=O)c32)cc1,x,-0.7,x,x,x
CCOC(=O)c1c(N)sc(C(=O)Nc2ccc3c(c2)OCO3)c1C,8.2,-3.0,5.8*,2.7,0.5
CCN(CC)c1ccc(NC(=O)/C=C\c2ccccc2Cl)cc1,7.5,1.0,-1.4,1.2,-1.7
O=C(c1cc(Br)c(Br)s1)N1CCc2ccccc2C1,3.6,0.1,0.3,0.2,-0.7
NS(=O)(=O)c1ccc(CCNC(=S)NC2CCCC2)cc1,4.1,1.4,4.6,-0.1,-0.3
COc1ccc(NC(=O)c2ccccc2C)cc1,6.1,6.3*,2.1,1.6,-0.3
Cc1csc(NC(=O)CSc2nnc(-c3ccccc3)o2)n1,6.0,0.5,5.7*,4.3*,0.8
O=C(NCC(=O)N1CCCC(C(F)(F)F)C1)c1cccs1 (stereo unspecified),0.9,1.4,-1.4,0.2,-0.2
COc1ccc(C2c3[nH]c4ccccc4c3C[C@H]3C(=O)N(c4ccccc4C(=O)N4CCC[C@@H]4C(=O)O)C(=O)N23)cc1 (stereo partly specified),2.2,-1.1,2.9,0.8,0.4
N#Cc1ccc2nc(-c3ccc(CN4CCC(n5cc(-c6ccccc6)[nH]c5=O)CC4)cc3)c(-c3ccccc3)nc2c1,-0.1,x,-2.1,-2.9,-1.4
CCCCCNC(=O)C(c1cc2ccccc2o1)n1c(=O)c(-c2cc3ccccc3[nH]2)nc2ccccc21 (stereo unspecified),4.9,x,5.6*,0.4,-0.2
NS(=O)(=O)c1ccc(CNC(=O)C(c2ccccc2)c2ccccc2)cc1,1.5,0.7,-0.9,-0.5,-1.4
Cc1ccc(-c2cnn3c(N4CCOCC4)cc(C)nc23)cc1,-0.2,7.6*,3.9,0.0,-1.1
O=C1CC(c2ccc(S(=O)(=O)NCCOc3ccccc3)cc2)CN1 (stereo unspecified),-1.0,0.4,-2.6,0.2,-1.4
NS(=O)(=O)c1ccc(NC(=O)c2cccc3ccccc23)cc1,1.5,2.1,-0.4,-0.1,-1.8
COC(=O)CCN(C(=O)c1ccc2c(c1)OCO2)c1ccccn1,0.2,0.1,-1.4,0.5,-0.5
COc1ccccc1S(=O)(=O)N(C)C[C@H]1OCc2cnnn2CCCC(=O)N([C@H](C)CO)C[C@H]1C,0.8,0.2,-1.2,1.1,-0.9
CCOC(=O)C1=CC[C@@H](c2ccccc2)N(S(=O)(=O)c2ccc(C)cc2)[C@@H]1C#N,-0.8,x,-1.5,0.9,-1.6
SMILES,hgDAF12 agonist,DAX1 inh-1,hcDAF12 agonist,DAX1 inh-2,ssDAF-12 act
COc1cc2c(cc1N)-c1ccc(N)cc1C2,7.0,1.3,2.3,1.5,-1.0
OCCC1CN(Cc2cc(F)ccc2-n2cccn2)CCN1C1CCCC1 (stereo unspecified),-0.3,1.2,-2.1,0.1,1.7*
CCCCn1c(=O)c(CCC(=O)OCC(=O)Nc2cccc3ccccc23)nc2ccccc21,-1.6,-0.5,1.5,-0.3,1.6*
O=C(NNc1nc2c(F)cccc2s1)c1ccc(F)cc1,2.0,-1.1,3.4,-0.4,1.3*
CON(C)C(=O)C(C)(C)CC#CCN(CC#Cc1ccccc1)S(=O)(=O)c1ccc(C)cc1,-0.4,x,-0.5,-0.1,-1.1
Clc1ccc(-c2nnc(-c3ccccc3)nc2-c2c[nH]c3ccccc23)cc1,6.0,0.6,4.3,0.0,1.6*
CN(C)c1ccc(C(=O)c2ccccc2)cc1,9.3,1.0,1.5,0.2,2.0*
COn1c(-c2ccc(Cl)cc2)nc2ccc(Cl)cc21,9.4,2.0,2.1,-0.1,-0.7
c1ccc2c(c1)Cn1nc(Cc3nc4c(s3)CCCC4)nc1-2,5.6,4.4*,5.7*,0.1,-0.7
